Several values for one entry are separate records, joined by “and”; a condition that tells them apart may be missing. Identical values can stand only once. In all, about 5,500 compounds went through this assay and about 2,000 (36%) were called active. About 18% were inconclusive and are not listed. Cut-off read from the data, not from the text of the source: active = normalized growth mostly below about 0.91 (no sharp cut-off); inconclusive = no clear call, values can overlap the other calls; inactive = mostly above about 0.92. Some of the results follow.
Test: chemical genetic growth profiling, strain panel (AID 1159580);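 note: tested at 20 µM; growth read once vehicle control cultures reached saturation at 30 °C; 1 = growth at the plate median or of vehicle wells; lower values mean less growth of the strain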
Conditions: S. cerevisiae deletion strains, growth OD

Measured: normalized growth

CCCc1ncc(C[n+]2ccccc2C)c(N)n1
inactive: locus YAL021C, strain ccr4, stronger effect = lower value 0.94 | locus YAL026C, strain drs2, stronger effect = lower value 0.999 | locus YAL030W, strain snc1, stronger effect = lower value 0.991 | locus YBL061C, strain skt5, stronger effect = lower value 0.976 | locus YBR009C, strain hhf1, stronger effect = lower value 1.03 | locus YBR021W, strain FUR4, stronger effect = lower value 1.06 | locus YBR023C, strain chs3, stronger effect = lower value 0.999 | locus YBR171W, strain sec66, stronger effect = lower value 0.969 | locus YBR229C, strain ROT2, stronger effect = lower value 1 | locus YBR231C, strain swc5, stronger effect = lower value 0.966 | locus YBR279W, strain paf1, stronger effect = lower value 1.01 | locus YCL011C, strain gbp2, stronger effect = lower value 1 | locus YCL016C, strain dcc1, stronger effect = lower value 1.01 | locus YCL029C, strain bik1, stronger effect = lower value 1 | locus YCL069W, strain vba3, stronger effect = lower value 0.981 | locus YCR088W, strain abp1, stronger effect = lower value 0.992 | locus YDL005C, strain med2, stronger effect = lower value 0.929 | locus YDL035C, strain GPR1, stronger effect = lower value 1.01 | locus YDL040C, strain nat1, stronger effect = lower value 0.967 | locus YDL074C, strain BRE1, stronger effect = lower value 0.99 | locus YDL101C, strain DUN1, stronger effect = lower value 1 | locus YDL134C, strain PPH21, stronger effect = lower value 0.996 | locus YDL185W, strain tfp1, stronger effect = lower value 1.01 | locus YDL192W, strain arf1, stronger effect = lower value 0.999 | locus YDR001C, strain nth1, stronger effect = lower value 0.987 | locus YDR069C, strain doa4, stronger effect = lower value 0.983 | locus YDR101C, strain arx1, stronger effect = lower value 1.01 | locus YDR137W, strain rgp1, stronger effect = lower value 0.998 | locus YDR159W, strain sac3, stronger effect = lower value 0.995 | locus YDR162C, strain NBP2, stronger effect = lower value 1.01 | locus YDR195W, strain ref2 0.932 | locus YDR297W, strain sur2, stronger effect = lower value 0.999 | locus YDR318W, strain mcm21, stronger effect = lower value 0.995 | locus YDR334W, strain swr1, stronger effect = lower value 0.992 | locus YDR335W, strain msn5, stronger effect = lower value 0.99 | locus YDR388W, stronger effect = lower value 0.997 | locus YDR392W, strain spt3, stronger effect = lower value 1.08 | locus YDR502C, strain sam2, stronger effect = lower value 0.993 | locus YEL003W, strain gim4, stronger effect = lower value 0.983 | locus YEL037C, strain rad23, stronger effect = lower value 0.984 | locus YEL061C, strain CIN8 (second series), stronger effect = lower value 0.988 | locus YEL061C, strain CIN8, stronger effect = lower value 1 | locus YER015W, strain faa2, stronger effect = lower value 0.992 | locus YER016W, strain bim1, stronger effect = lower value 1.02 | locus YER110C, stronger effect = lower value 0.99 | locus YER111C, strain swi4, stronger effect = lower value 0.983 | locus YER155C, strain BEM2 (second series), stronger effect = lower value 0.975 | locus YER155C, strain BEM2, stronger effect = lower value 0.991 | locus YER167W, strain BCK2, stronger effect = lower value 0.991 | locus YFR010W, strain ubp6, stronger effect = lower value 0.99 | locus YGL078C, strain dbp3, stronger effect = lower value 0.988 | locus YGL086W, strain mad1, stronger effect = lower value 0.984 | locus YGL167C, strain pmr1, stronger effect = lower value 0.961 | locus YGL173C, strain kem1, stronger effect = lower value 0.947 | locus YGL227W, strain vid30, stronger effect = lower value 0.988 | locus YGL240W, strain doc1, stronger effect = lower value 0.96 | locus YGL248W, strain PDE1, stronger effect = lower value 0.983 | locus YGL253W, strain hxk2, stronger effect = lower value 1.01 | locus YGR078C, strain PAC10, stronger effect = lower value 0.983 | locus YGR135W, strain pre9, stronger effect = lower value 0.984 | locus YGR229C, strain SMI1, stronger effect = lower value 0.997 | locus YGR252W, strain gcn5, stronger effect = lower value 0.967 | locus YHR013C, strain ard1, stronger effect = lower value 0.986 | locus YHR027C, strain rpn1, stronger effect = lower value 0.997 | locus YHR030C, strain SLT2, stronger effect = lower value 1 and 1.11 | locus YHR079C, strain IRE1 (second series), stronger effect = lower value 0.998 | locus YHR079C, strain IRE1, stronger effect = lower value 1.04 | locus YHR094C, strain hxt1, stronger effect = lower value 0.994 | locus YHR129C, strain ARP1, stronger effect = lower value 1 | locus YHR142W, strain chs7, stronger effect = lower value 0.976 | locus YHR200W, strain rpn10, stronger effect = lower value 0.995 | locus YIL066C, strain RNR3, stronger effect = lower value 1.02 | locus YIL073C, strain SPO22, stronger effect = lower value 0.975 | locus YIL125W, strain kgd1, stronger effect = lower value 0.986 | locus YIR030C, strain dcg1, stronger effect = lower value 1.02 | locus YJL092W, strain hpr5, stronger effect = lower value 0.959 | locus YJL095W, strain BCK1 (second series), stronger effect = lower value 0.95 | locus YJL095W, strain BCK1, stronger effect = lower value 1.03 and 1.04 | locus YJL115W, strain asf1, stronger effect = lower value 0.981 | locus YJL129C, strain trk1, stronger effect = lower value 0.966 | locus YJL134W, strain LCB3, stronger effect = lower value 1.01 | locus YJL154C, strain vps35, stronger effect = lower value 0.972 | locus YJL164C, strain tpk1, stronger effect = lower value 1.01 | locus YJL166W, strain qcr8, stronger effect = lower value 0.941 | locus YJL168C, strain set2, stronger effect = lower value 1 | locus YJL187C, strain SWE1 (second series), stronger effect = lower value 0.988 | locus YJR043C, strain POL32, stronger effect = lower value 0.989 | locus YJR066W, strain TOR1, stronger effect = lower value 0.993 | locus YJR075W, strain HOC1, stronger effect = lower value 0.988 | locus YKL009W, strain mrt4, stronger effect = lower value 0.958 | locus YKL068W, stronger effect = lower value 0.995 | locus YKL085W, strain MDH1 (second series), stronger effect = lower value 0.983 | locus YKL085W, strain MDH1, stronger effect = lower value 0.983 | locus YKL160W, strain elf1, stronger effect = lower value 0.981 | locus YKL190W, strain CNB1, stronger effect = lower value 1.01 | locus YKR001C, strain vps1, stronger effect = lower value 1 | locus YKR091W, strain srl3, stronger effect = lower value 0.964 | locus YLL001W, strain dnm1, stronger effect = lower value 0.931 | locus YLL026W, stronger effect = lower value 0.983 | locus YLL041C, strain sdh2, stronger effect = lower value 0.991 | locus YLR027C, strain aat2, stronger effect = lower value 0.983 | locus YLR039C, strain RIC1, stronger effect = lower value 0.944 | locus YLR058C, strain SHM2, stronger effect = lower value 1.01 | locus YLR102C, strain apc9, stronger effect = lower value 0.995 | locus YLR113W, strain HOG1, stronger effect = lower value 1.05 | locus YLR221C, strain rsa3, stronger effect = lower value 1.02 | locus YLR258W, strain gsy2, stronger effect = lower value 0.991 | locus YLR262C, strain YPT6 (second series), stronger effect = lower value 0.951 | locus YLR262C, strain YPT6, stronger effect = lower value 0.988 | locus YLR268W, strain sec22, stronger effect = lower value 0.985 | locus YLR320W, strain mms22, stronger effect = lower value 1.01 | locus YLR330W, strain CHS5, stronger effect = lower value 1.01 | locus YLR342W, strain FKS1 (second series), stronger effect = lower value 0.999 | locus YLR342W, strain FKS1, stronger effect = lower value 0.958 | locus YLR357W, strain rsc2, stronger effect = lower value 0.977 | locus YLR370C, strain arc18, stronger effect = lower value 0.997 | locus YLR371W, strain rom2, stronger effect = lower value 0.996 | locus YLR384C, strain iki3, stronger effect = lower value 0.976 | locus YLR418C, strain cdc73, stronger effect = lower value 0.977 | locus YML016C, strain PPZ1, stronger effect = lower value 1.01 | locus YML032C, strain rad52, stronger effect = lower value 0.988 | locus YML120C, strain ndi1, stronger effect = lower value 0.98 | locus YML124C, strain tub3, stronger effect = lower value 0.989 | locus YMR058W, strain fet3, stronger effect = lower value 0.975 | locus YMR078C, strain ctf18, stronger effect = lower value 0.999 | locus YMR125W, strain sto1, stronger effect = lower value 0.969 | locus YMR129W, stronger effect = lower value 0.986 | locus YMR205C, strain PFK2, stronger effect = lower value 0.982 | locus YMR223W, strain ubp8, stronger effect = lower value 0.997 | locus YMR231W, strain pep5, stronger effect = lower value 0.978 | locus YMR307W, strain GAS1, stronger effect = lower value 1.06 | locus YNL067W, strain RPL9B, stronger effect = lower value 0.992 | locus YNL071W, strain lat1, stronger effect = lower value 0.995 | locus YNL153C, strain GIM3, stronger effect = lower value 0.987 | locus YNL183C, strain NPR1, stronger effect = lower value 0.988 | locus YNL209W, strain ssb2, stronger effect = lower value 0.993 | locus YNL233W, strain BNI4, stronger effect = lower value 1.01 | locus YNL248C, strain rpa49, stronger effect = lower value 0.995 | locus YNL250W, strain rad50, stronger effect = lower value 0.994 | locus YNL271C, strain bni1, stronger effect = lower value 1 | locus YNL298W, strain CLA4, stronger effect = lower value 0.995 | locus YNL307C, strain MCK1, stronger effect = lower value 0.992 | locus YNL322C, strain KRE1 (second series), stronger effect = lower value 0.961 | locus YNR049C, strain mso1, stronger effect = lower value 0.987 | locus YNR052C, strain pop2, stronger effect = lower value 0.999 | locus YOL012C, strain htz1 0.884 | locus YOL147C, strain pex11, stronger effect = lower value 0.994 | locus YOR001W, strain rrp6, stronger effect = lower value 0.979 | locus YOR061W, strain CKA2, stronger effect = lower value 1.01 | locus YOR069W, strain VPS5, stronger effect = lower value 1 | locus YOR070C, strain gyp1, stronger effect = lower value 0.992 | locus YOR080W, strain dia2, stronger effect = lower value 0.965 | locus YOR083W, strain WHI5, stronger effect = lower value 0.94 | locus YOR106W, strain vam3, stronger effect = lower value 0.945 | locus YOR136W, strain idh2, stronger effect = lower value 0.983 | locus YOR144C, strain elg1, stronger effect = lower value 0.989 | locus YOR184W, strain ser1, stronger effect = lower value 0.993 | locus YOR231W, strain MKK1, stronger effect = lower value 1.04 | locus YOR265W, strain rbl2, stronger effect = lower value 0.987 | locus YOR270C, strain vph1, stronger effect = lower value 1 | locus YOR290C, strain snf2, stronger effect = lower value 1.01 | locus YOR316C, strain cot1, stronger effect = lower value 0.997 | locus YPL051W, strain arl3, stronger effect = lower value 0.998 | locus YPL055C, strain LGE1, stronger effect = lower value 1.01 | locus YPL078C, strain atp4, stronger effect = lower value 0.954 | locus YPL106C, strain sse1, stronger effect = lower value 1 | locus YPL240C, strain hsp82, stronger effect = lower value 0.985 | locus YPL256C, strain CLN2, stronger effect = lower value 1.08 | locus YPR119W, strain clb2, stronger effect = lower value 0.998 | locus YPR141C, strain kar3, stronger effect = lower value 0.976 | locus YPR163C, strain tif3, stronger effect = lower value 0.987 | locus YPR167C, strain met16, stronger effect = lower value 0.991 | strain wtn01, stronger effect = lower value 0.973
